High-throughput results (PubChem)
Compounds with a hit are over-represented: about 4% of the library has one in this group of screens.
697 NFkB inh: lowers PMA/ionomycin-induced NF-kB signal in 697 B cells | 697 B-cell NF-kB luciferase reporter, 16 h | inhibition, % at 4 µM | actives 0.33% (n = 330,000); in the data active = inhibition above about 35%
Gli-Sufu block: Gli-Sufu pathway antagonism; Sufu-KO-LIGHT fibroblasts, Gli luciferase reporter luminescence; inhibition, % at 5 µM; actives 0.74% (n = 340,000);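 active = inhibition above about 55%, limit read from the data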
Jurkat NFkB inh: lowers PMA/ionomycin-induced NF-kB signal in Jurkat cells; PMA/ionomycin-induced NF-kB luciferase reporter, luminescence; inhibition, % at 4 µM; actives 0.53% (n = 330,000); in the data active = inhibition above about 50%
Mdm2 MdmX PPI: inhibitors of human Mdm2/MdmX interaction. O15151+Q00987. SaOS-2 split-luciferase Mdm2/MdmX complementation, luminescence. inhibition, % at 8 µM. actives 3% (n = 330,000);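 active = inhibition of at least 50% at 8 µM in the primary screen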
Beta apoptosis: blocks beta cell apoptosis | INS-1E cytokine-induced death, ATP luminescence, 48 h; percent of positive-control rescue, neutral wells zero | actives 0.8% (n = 300,000) | AID 435005 | protection from apoptosis, % (test concentration not listed);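 active = Every replicate reaches about 75%, or at least half do and their mean reaches it too, limit read from the data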;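 also: higher means more ATP so stronger rescue from cytokine killing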
Mdm2-MdmX conf: human Mdm2/MdmX binding inhibition, confirmed | actives 55% (n = 10,000) | luminescent assay | inhibition, % at 8 µM | AID 489028 | shares compounds with Mdm2 MdmX PPI; in the data active = inhibition above about 40%
Full FLuc ctr: counter-screen for Mdm2/MdmX inhibitors: full-length luciferase; actives 77% (n = 6,200); inhibition, % at 8 µM; shares compounds with Mdm2 MdmX PPI; AID 504607; SaOS-2 full-length luciferase counterscreen, luminescence;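 active = mean inhibition at 8 µM reaching about 37%, which flags the compound as non-specific, limit read from the data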;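 also: p53-null SaOS-2 cells with luciferase driven by a doxycycline-inducible promoter; compound on cells about two nights before reading with doxycycline added after day one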
Numbers stand for hits; 0 = inactive; - = no result shown.

SMILES | 697 NFkB inh | Gli-Sufu block | Jurkat NFkB inh | Mdm2 MdmX PPI | Beta apoptosis | Mdm2-MdmX conf | Full FLuc ctr
COc1ccc(Br)cc1[C@H]1[C@H]2C=CC[C@@H](C)[C@@H]2C(=O)N1Cc1ccccc1 | 0 | 0 | 0 | 58 | - | 0 | -
CC(C)=CCCC1(C)C=Cc2c(c(C)cc3c2[nH]c2cc(O)ccc23)O1 (centres undefined) | 0 | 0 | 0 | 69 | - | 0 | -
COc1ccc(C(=O)NCC2(c3ccc(OC)c(OC)c3)CCCC2)c(OC)c1 | 0 | 0 | 0 | 0 | 0 | - | -
Cc1nc(NC(=O)/C=C/c2ccccc2)sc1C(=O)Nc1ccc(Cl)cc1 | 0 | 0 | 0 | 50.5 | 0 | 0 | 53.4
O=C(Nc1cccc(C(F)(F)F)c1)N(Cc1ccc(Cl)cc1)CC(O)C(F)(F)F (centres undefined) | 0 | 0 | 0 | 67 | 0 | 0 | -
CC(=O)c1ccc(N(CC(=O)NC2CCS(=O)(=O)C2)S(=O)(=O)c2ccc(C)cc2)cc1 (centres undefined) | 0 | 0 | 0 | 0 | 0 | - | -
COCCn1c(-c2ccc(-c3ccccc3Cl)o2)nc2c1c(=O)[nH]c(=O)n2CC(C)C | 0 | 0 | 0 | 59.4 | 0 | 0 | -
C#CC(C)OC(=O)C(C)NC(=O)c1ccccc1 (centres undefined) | 0 | 0 | 0 | 0 | 0 | - | -
CC(C)(C)C(=O)NC(=S)Nc1cccc(C(=O)O)c1 | 0 | 0 | 0 | 0 | 0 | - | -
CC(C)(C)c1ccc(/C=N/Nc2cccc(C(=O)O)c2)cc1 | 0 | 0 | 0 | 70 | 0 | 61 | 116
Cc1ccc(S(=O)(=O)N(C)CC(=O)NCCCn2nc(C)cc2C)cc1 | 0 | 0 | 0 | 0 | 0 | - | -
N#CC1=C(N)Oc2cc(N)ccc2C1c1ccccc1F (centres undefined) | 0 | 0 | 0 | 56 | 0 | 52 | 67
O=C(/C=C/c1ccco1)NC(=S)Nc1nc(-c2ccc(Cl)cc2)cs1 | 0 | 0 | 0 | 61 | 0 | 54 | 67
Oc1c(N=Nc2ccccn2)ccc2ccccc12 | 0 | 81.8 | 0 | 91.0 | 95.9 | 46.0 | 46.4
O=C(OCC(=O)N1CCCC1)c1cc(F)c(F)cc1Cl | 0 | 0 | 0 | 0 | 0 | - | -
CCN(CC)CCN(C(=O)c1ccc(C(C)=O)cc1)c1nc2ccc(Cl)cc2s1 | 0 | 0 | 0 | 0 | 0 | - | -
COc1ccc(Cc2nnc(SCC(=O)Nc3ccc(N4CCOCC4)cc3)n2C)cc1 | 0 | 0 | 0 | 0 | 0 | - | -
Cc1ccc(-n2[nH]c(=O)c3cccnc32)cc1 | 0 | 0 | 0 | 0 | 0 | - | -
CCOC(=O)c1c(S(=O)(=O)N(C)Cc2ccccc2)c(C)n(C)c1C | 0 | 0 | 0 | 0 | 0 | - | -
C=CCC[C@@H](Cc1ccc(F)cc1)C(=O)OC[C@@H](Cc1c[nH]c2ccccc12)NC(=O)[C@H](CC=C)CC(=O)N[C@H](CO)Cc1ccccc1 | 0 | 0 | 0 | 75.8 | 0 | 0 | -
CCn1cc(CN2CCCC(CNC(=O)COc3ccccc3OC)C2)c(C)n1 (centres undefined) | 0 | 0 | 0 | 0 | 0 | - | -
CN1CCN(c2ncnc3c2[nH]c2ccc(F)cc23)CC1 | 0 | 0 | 0 | 0 | 0 | - | -
CNC(=S)N1N=C(c2ccc(C)cc2)CC1c1cc(OC)ccc1OC (centres undefined) | 0 | 0 | 0 | 0 | - | - | -
O=C(Nc1ccc(Cl)c([N+](=O)[O-])c1)c1ccc(NCCCN2CCOCC2)c([N+](=O)[O-])c1 | 0 | 0 | 0 | 97 | 0 | 0 | -
c1ccc(CCc2nn3c(-c4ccncc4)nnc3s2)cc1 | 0 | 0 | 0 | 69 | - | 59 | 0
SMILES | 697 NFkB inh | Gli-Sufu block | Jurkat NFkB inh | Mdm2 MdmX PPI | Beta apoptosis | Mdm2-MdmX conf | Full FLuc ctr
COC(=O)c1ccc(N2C(=O)C3CC=CC(C)C3C2=O)cc1 (centres undefined) | 0 | 0 | 0 | 0 | 0 | - | -
N#Cc1ccccc1NC(=O)C(=O)NCCCN1CCCC1=O | 0 | 0 | 0 | 0 | - | - | -
COc1ccc(/C=N/n2c(=O)[nH]c3c([nH]c4ccc(Br)cc43)c2=O)cc1CN1CCOCC1 | 0 | 0 | 0 | 0 | 0 | - | -
O=S(=O)(c1ccc(NC(=S)N/N=C/c2ccc(Oc3ccccc3)cc2)cc1)N1CCOCC1 | 0 | 0 | 0 | 63.9 | 0 | 0 | 85.0
COc1ccc(NC(=O)c2nc(C)c(C3(C)CC(c4cccnc4)=NO3)s2)cc1 (centres undefined) | 0 | 0 | 0 | 60.3 | 0 | 59.0 | 65.7
COc1cc2c(cc1NC(=O)CSc1nnc(Cc3cccs3)n1C)oc1ccccc12 | 0 | 0 | 0 | 0 | 0 | - | -
O=C(O)C1CCCCC1C(=O)NCc1ccc(Cl)c(Cl)c1 (centres undefined) | 0 | 0 | 0 | 0 | 0 | - | -
O=C(Cc1ccc([N+](=O)[O-])cc1)Nc1cc(C(F)(F)F)cc(C(F)(F)F)c1 | 0 | 0 | 0 | 50.9 | 0 | 74.8 | 62.9
COc1ccc(Nc2ncnc3sccc23)cc1OC | 0 | 0 | 0 | 0 | 0 | - | -
CC(Nc1nc(-c2ccccc2)nc2ccccc12)c1ccccc1 (centres undefined) | 0 | 0 | 0 | 0 | 0 | - | -
O=C(NCCCN1CCCC1)c1ccc2c(c1)N(Cc1cccc(Cl)c1)C(=O)c1ccccc1S2=O (centres undefined) | 0 | 0 | 0 | 53.1 | 0 | 0 | -
CCCC(=O)N(Cc1cc(=O)[nH]c2ccccc12)c1cccc(C)c1 | 0 | 0 | 0 | 0 | 0 | - | -
CC1CC(C)(C)N(C(=O)CSc2ccc(-c3ccc(F)cc3)nn2)c2ccccc21 (centres undefined) | 0 | 0 | 0 | 0 | 0 | - | -
CN(C)c1ccc(C(C(=O)NC2CCCCC2)N(Cc2ccco2)C(=O)c2snc(C(N)=O)c2N)cc1 (centres undefined) | 0 | 0 | 0 | 51 | 0 | 0 | 92
CC(C)C[C@@H](CN)NC(=O)c1nc[nH]c1C(=O)N[C@@H](CC(C)C)C(=O)CNC[C@H](C)NC(=O)c1nc[nH]c1C(=O)N[C@@H](C)C(=O)O | - | 0 | - | - | - | - | -
Cc1cccn2c(=O)c3cc(C(=O)NCCN4CCOCC4)c(=N)n(CCN4CCOCC4)c3nc12 | 0 | 0 | 0 | 0 | 0 | - | -
COc1ccccc1C(=O)NNC(=O)CCCN1C(=O)/C(=C/c2cccs2)SC1=S | 0 | 0 | 0 | 72 | 0 | 77 | 63
COc1ccc(CCn2c(NN)nc3c2c(=O)[nH]c(=O)n3C)cc1 | 0 | 0 | 0 | 57 | 0 | 50 | 67
CCOC(=O)C1CCCN(c2ccc(NC(=O)c3snc4c(=O)[nH]c(C)nc34)cc2)C1 (centres undefined) | 0 | 0 | 0 | 70 | 0 | 41 | 88
O=C(NNC(=O)c1cccc2ccccc12)c1ccccc1O | 0 | 0 | 0 | 52.0 | 0 | 41.9 | 60.1
COc1ccc(-c2c([C@H]3[C@H]4C=CC[C@@H](C)[C@@H]4C(=O)N3Cc3ccccc3)ccc3ccccc23)cc1OC | 0 | 0 | 0 | 71 | 0 | 0 | -
Clc1cccc(Nc2nc(-c3ccncc3)nc3ccccc23)c1 | 0 | 0 | 0 | 93 | 0 | 45 | 0
O=C(Cc1ccccc1)N/N=C/c1cc(Br)cc(Cl)c1O | 0 | 0 | 0 | 58.6 | - | 68.4 | 0
C=C(C)[C@@H]1CC[C@]2(C(=O)O)CC[C@]3(C)C(CCC4[C@@]5(C)CC[C@H](O)C(C)(C)C5CC[C@]43C)C12 (some centres undefined) | 0 | 0 | 0 | 94 | 0 | 0 | -
C/C(CC1CC2=C(CC1(C)C)C(C)(C)CCC2)=N\NC(N)=S (centres undefined) | 0 | 0 | 0 | 51 | - | 0 | -
Cc1nc2ncccn2c1-c1csc(Nc2ccccc2)n1 | 0 | 0 | 0 | 62 | 0 | 0 | -
Cc1cc(C)cc(Nc2cc(=O)n(C3CCCCC3)c(=O)[nH]2)c1 | 0 | 0 | 0 | 51 | 0 | 0 | -
